Source: PubChem BioAssay (Sanford-Burnham Center for Chemical Genomics)
tim10-1 inh: inhibits growth of tim10-1 mutant yeast; S. cerevisiae tim10-1 ts strain growth, BacTiter-Glo, 24 h; inhibition, % at 20 µM; 330,000 compounds, 2.2% hits;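 active = inhibition of at least 40%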;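 also: mutant grown at 25 °C; 0% = DMSO wells with yeast and 100% = wells holding no yeast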
TIM10 inh: inhibits growth of TIM10 yeast strain. inhibition, % at 10 µM. S. cerevisiae TIM10 strain growth, BacTiter-Glo luminescence, 24 h. 330,000 compounds, 1.4% hits;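 active = inhibition of 40% or more at the single tested concentration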;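 also: wild-type TIM10 isogenic control strain grown at permissive 25 °C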
NALP1 inh: NALP1 inhibition. 280,000 compounds, 0.61% hits. inhibition, % at 10 µM. S. cerevisiae NALP1/ASC/caspase-1 growth, X-gal OD620, 72 h; in the data active = inhibition mostly above about 24%, no sharp cut-off; inactive = mostly below about 32%
NLRP3 yeast inh: NALP3 inhibition in yeast; inhibition, % at 10 µM; AID 2825; Yeast reconstituted NLRP3/ASC/caspase-1, beta-gal luminescence, 24 h; 330,000 compounds, 0.39% hits;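 active = inhibition of 50% or more; inactive = inhibition below 50%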;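 also: plate controls were induced DMSO wells for no effect and uninduced yeast grown without galactose for full effect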
tim23-1 inh: inhibits growth of tim23-1 mutant yeast | 330,000 compounds, 1.3% hits | S. cerevisiae tim23-1 growth, BacTiter-Glo luminescence, 24 h | AID 463212 | inhibition, % at 20 µM;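 active = growth inhibition of the mutant yeast at or above 50%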;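 also: temperature-sensitive mutant grown at 25 °C; plate controls were DMSO-treated mutant yeast for no effect and medium wells lacking yeast for full effect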
NALP3 yeast conf: NALP3 inhibition confirmation in yeast; 1,300 compounds, 81% hits; inhibition, % at 10 µM; shares compounds with NLRP3 yeast inh; yeast expressing human NALP3, luminescence; in the data active = inhibition above about 48%
Casp1-ASC yeast: active in yeast caspase-1-ASC counter-screen for NALP3 inhibitors | 1,000 compounds, 66% hits | inhibition, % at 10 µM | yeast expressing Caspase-1-ASC, luminescence counter screen | shares compounds with NLRP3 yeast inh
NALP3 yeast rt: confirmation retest of NALP3 inhibitors in yeast | shares compounds with NLRP3 yeast inh | yeast expressing human NALP3, luminescence read-out | inhibition, % at 10 µM | 1,000 compounds, 53% hits
The depositor's hits bear a star; . = not tested or not shown. This is a sample that favours compounds with a hit; in the whole collection about 4% have one here. Rule as the data show it, unless noted: active = inhibition above about 50%; inactive = the rest.

SMILES	tim10-1 inh	TIM10 inh	NALP1 inh	NLRP3 yeast inh	tim23-1 inh	NALP3 yeast conf	Casp1-ASC yeast	NALP3 yeast rt
COc1ccc(Cc2nnc(SCC(=O)Nc3cc(Cl)ccc3C)[nH]c2=O)cc1	12.1	2.6	.	5.5	13.1	.	.	.
O=C(/C=C/c1ccccc1)c1ccc2c(c1)OCO2	4.9	1.0	-18.4	53.2*	12.5	40.2	41.9	33.5
COc1cc(CNCCc2ccccc2)cc(Br)c1OCC(=O)Nc1ccccc1C	-19.6	24.7	23.1	53.9*	4.3	44.0	36.5	45.2
CCOC(=O)c1ccc(N(C(=O)CNC(=O)c2ccco2)C(C(=O)NCC2CCCO2)c2ccc(OC)c(OC)c2)cc1 (centres undefined)	1.4	8.4	21.8	18.3	8.6	.	.	.
Cc1ccc(NC(=O)Cc2csc(-c3ccccc3)n2)cc1F	-0.6	24.1	26.5	62.4*	47.9	38.2	53.5*	60.2*
O=C(/C=C/c1ccccc1Br)c1ccc2c(c1)OCO2	5.0	2.0	-1.5	62.0*	28.1	59.7*	19.6	29.1
COc1cccc2cc(-c3ccccc3)c(=O)oc12	-14.9	7.8	-8.1	53.8*	32.2	71.8*	57.6*	50.0*
Cc1ccc(C2(C)NC(=O)N(CC(=O)NC(=O)NC(C)C)C2=O)cc1 (centres undefined)	3.6	3.3	15.5	18.4	17.6	.	.	.
COc1ccc2cc(-c3ccccc3)c(=O)oc2c1	-12.1	-23.8	25.5	63.4*	27.8	75.0*	67.8*	63.4*
O=C1c2ccsc2SCCN1Cc1ccc(Cl)cc1Cl	10.6	-14.3	12.5	65.2*	36.4	64.7*	76.5*	66.0*
C/C=C/c1ccc(OCC(=O)NCc2ccccc2OC)c(OC)c1	-4.3	4.7	-4.0	50.0*	24.3	25.1	.	.
COc1ccc(/C=C2\CCCC(C(=O)C(F)(F)F)=C2O)cc1	39.6	25.5	31.3	0.5	3.5	.	.	.
CCOc1ccc(NC(=O)CN(C)C(=O)c2c(-c3c(F)cccc3Cl)noc2C)cc1OCC	17.6	2.7	.	5.2	1.9	.	.	.
COc1ccc(N2CCN(CCNC(=O)c3c(C)cc(=O)oc3C)CC2)cc1	17.8	-7.7	27.7*	66.9*	-6.2	79.6*	86.0*	90.7*
Cc1ccccc1NC(=O)C(C)Sc1nnc(-c2ccncc2)n1CC1CCCO1 (centres undefined)	-7.8	0.0	8.9	4.5	-8.1	.	.	.
NS(=O)(=O)c1ccc(NC(=O)CCC2CCCCC2)cc1	16.0	20.7	7.3	0.3	17.8	.	.	.
O=C(NC(=S)Nc1cccc([N+](=O)[O-])c1)c1ccccc1	15.4	11.2	1.8	50.9*	0.2	63.6*	43.4	39.2
Cc1ccc(C)c(-n2nnnc2Sc2nnnn2-c2ccccc2)c1	-31.1	-19.5	.	58.3*	-9.9	74.2*	72.7*	62.3*
CCOc1ccc(CCNC(=O)c2cc3c(s2)CS(=O)(=O)C3)cc1OCC	-5.5	6.1	5.6	12.7	-6.0	.	.	.
O=C(CCNc1ccccc1)c1ccc2c(c1)OCO2	5.8	-23.4	-7.5	55.6*	4.1	64.2*	64.4*	46.2
Oc1cccc2ccc(/C=C/c3ccccc3Br)nc12	17.7	-1.4	2.6	33.6	27.6	.	.	.
Cc1ccccc1OCc1nc(C#N)c(N2CCCC2)o1	1.4	-7.0	1.6	70.7*	12.5	81.4*	82.6*	70.8*
CCOC(=O)N1CCN(CC(=O)Nc2nc3ccc(OC)cc3s2)CC1	21.9	2.4	-58.7	19.4	17.3	.	.	.
CC1(C2CC2)NC(=O)N(CC(=O)N2CCN(c3ccccc3Cl)CC2)C1=O (centres undefined)	-7.4	2.8	.	16.2	4.3	.	.	.
O=C1NCC2=C1C(c1ccc(Br)cc1)Nc1ccccc1N2 (centres undefined)	-17.3	31.4	4.8	52.3*	32.0	63.2*	41.1	33.1
SMILES	tim10-1 inh	TIM10 inh	NALP1 inh	NLRP3 yeast inh	tim23-1 inh	NALP3 yeast conf	Casp1-ASC yeast	NALP3 yeast rt
CCCNC(=S)N1CCC(NC(=O)Nc2ccc(C)cc2)CC1	-6.6	-4.4	6.5	10.3	-4.0	.	.	.
COCCn1c(-c2ccccc2)csc1=Nc1cccnc1	12.4	4.1	-16.3	8.4	30.4	.	.	.
CCc1noc(C)c1C(=O)Nc1ccc(C(F)(F)F)cc1	2.7	1.5	14.6	50.1*	-6.6	61.9*	49.1	45.5
C/C(=N/Nc1ncc(Br)cn1)c1ccc(Br)cc1	-7.0	0.8	13.6	54.8*	10.2	70.3*	60.8*	51.8*
CN(C)C(CNC(C(=O)Nc1ccc(F)cc1)c1ccccc1)c1ccccc1 (centres undefined)	6.5	-4.1	10.1	16.6	9.1	.	.	.
Cc1ccc(OC(=O)c2ccc(C)c(C)c2)cn1	27.8	11.0	4.7	54.3*	22.9	53.9*	74.8*	45.5
Cn1cccc1C(=O)NC(=O)COC(=O)c1ccc(S(C)(=O)=O)cc1	0.9	-3.3	.	-5.8	9.8	.	.	.
Oc1ccc(Br)cc1/C=N/NC(=S)NCCc1ccccc1	29.4	35.3	11.2	12.7	26.5	.	.	.
COc1ccc(CN2CCSc3sccc3C2=O)cc1	-4.5	7.9	-16.8	60.6*	14.5	71.3*	68.5*	65.1*
Cc1ccc(C)c(OCCC(=O)OCC(=O)NCc2ccc(F)cc2)c1	-2.4	7.5	12.6	7.2	11.2	.	.	.
O=C(c1ccc([N+](=O)[O-])cc1)N1CCN(c2cccc3[nH]ccc23)CC1	-0.8	-3.7	2.8	17.9	-1.6	.	.	.
NC(=S)N/N=C/c1ccccc1OCc1cccc(Cl)c1	16.5	23.2	-4.0	56.0*	1.3	67.2*	57.6*	39.6
Cc1ccc2oc(/N=C(\N)NC(=O)C(C)(C)C)nc2c1	21.3	20.8	15.2	70.9*	3.9	58.0*	44.7	46.6
CCCCOc1ccc2c(c1)C(=O)c1cc(O)ccc1-2	28.3	-23.1	2.1	61.1*	48.7	70.3*	66.5*	62.0*
Cn1c(N)c(C(=O)COC(=O)COc2ccccc2Cl)c(=O)n(C)c1=O	20.3	13.2	.	2.0	14.0	.	.	.
CCCCCCCC/C=C\CCCCCCCC(=O)O	-3.6	-21.6	8.3	14.4	2.1	.	.	.
Cc1c(-c2ccccc2)c(=O)oc2ccc(O)cc12	19.2	-25.8	4.3	2.1	21.0	.	.	.
COc1ccc(S(=O)(=O)N2CCOc3ccccc32)cc1	3.0	12.6	-5.2	25.7	1.9	.	.	.
C=CCn1c(NCc2cc(C)ccc2O)nc2ccccc21	15.4	6.1	-17.8	10.0	33.2	.	.	.
CC(=O)c1ccc2c(c1)N(CCCN1CCC(CCO)CC1)c1ccccc1S2	-11.1	8.6	.	11.7	-32.0	.	.	.
CC(=O)c1ccc(-c2ccc([C@H]3[C@H]4C=CC[C@@H](C)[C@@H]4C(=O)N3Cc3ccccc3)c(F)c2)cc1	20.1	6.0	-2.6	12.0	19.9	.	.	.
